# Test results as given in PMC12864922, “TDP-43 directly inhibits mRNA accumulation in neurites through modulation of mRNA stability”.
# In all, about 9,900 sequences were measured (“r (bound/input frequency ratio)”: median about 0.7, highest 2% from about 6.5 on). The sample as a whole holds a higher share of the highest values than the screen did.
# B1: ENSMUSG00000043670.217|Diras1|25:29;58:70;94:99;102:106;111:115;225:229 (ssRNA)
# RNA: GGGAGUUCUACAGUCCGACGAUCGCUUCGAUAUCCGCAUGCUAGGAUGGGGUGUUCUUGCACCACUUACACAUCUUAGUGAGACCACAGUGUAAGUGGCCCACACACACACACGGGGGGGGCACCUAGACAUUGUGCACACACUCAUACGCUCACACAUUUCAGGGGUGGGUGACACAGGCCUGUCUGAUGAGCACCAGGUCUGUUCCAGGCUGUGGCAAGCUGGCUCCUGGCUCAGAAGUGACAAAGCUGCAGUACAGAGGCCUCACACACAGGUCAUCACCUCACAGUGGCUACAGACCAGCUCUUGCGGUCGCACUAGUGUGGAAUUCUCGGGUGUCAAGG
# B2: ENSMUSG00000042529.423|Kcnj12|7:11;23:33;56:61;218:222 (ssRNA)
# RNA: GGGAGUUCUACAGUCCGACGAUCGCUUCGAUAUCCGCAUGCUAGUGAGGCACACGAGGUCCCAGGCACACACAUACUGAAUGUCAGUGGCUUGGGUGCACACACGAGAGAGAGAGAGAGAGAGAGAGAGAGAGAGAGAGAGAGAGAGAGAGAGAGCUGCACAGGAUGAAGCAGCUGCCCUGAGCCCAUCUGGUGCUGUGCACCUGGUCCUUGUCCAGCCGAGGGCCUGGGGGCAGAAGAACACACCAUAGGGAGGCCCUUCAUACGGUGUCUGCCCUAUGUGAGGUCAUAGAAUGUUAAAUCUCUCUUGCGGUCGCACUAGUGUGGAAUUCUCGGGUGUCAAGG
# B3: ENSMUSG00000042529.420|Kcnj12|1:11;16:21;25:29;41:51;74:79;236:240 (ssRNA)
# RNA: GGGAGUUCUACAGUCCGACGAUCGCUUCGAUAUCCGCAUGCUACACACACACACAACAACACACAGGCACACGAGGUCCCAGGCACACACAUACUGAAUGUCAGUGGCUUGGGUGCACACACGAGAGAGAGAGAGAGAGAGAGAGAGAGAGAGAGAGAGAGAGAGAGAGAGAGCUGCACAGGAUGAAGCAGCUGCCCUGAGCCCAUCUGGUGCUGUGCACCUGGUCCUUGUCCAGCCGAGGGCCUGGGGGCAGAAGAACACACCAUAGGGAGGCCCUUCAUACGGUGUCUGCCCUAUGUGAGGCUCUUGCGGUCGCACUAGUGUGGAAUUCUCGGGUGUCAAGG
# B4: ENSMUSG00000042529.425|Kcnj12|11:21;44:49;206:210 (ssRNA)
# RNA: GGGAGUUCUACAGUCCGACGAUCGCUUCGAUAUCCGCAUGCUAAGGUCCCAGGCACACACAUACUGAAUGUCAGUGGCUUGGGUGCACACACGAGAGAGAGAGAGAGAGAGAGAGAGAGAGAGAGAGAGAGAGAGAGAGAGAGCUGCACAGGAUGAAGCAGCUGCCCUGAGCCCAUCUGGUGCUGUGCACCUGGUCCUUGUCCAGCCGAGGGCCUGGGGGCAGAAGAACACACCAUAGGGAGGCCCUUCAUACGGUGUCUGCCCUAUGUGAGGUCAUAGAAUGUUAAAUCUAUUUUAAACGGUCUCUUGCGGUCGCACUAGUGUGGAAUUCUCGGGUGUCAAGG
# B5: ENSMUSG00000042529.422|Kcnj12|4:9;13:17;29:39;62:67;224:228 (ssRNA)
# RNA: GGGAGUUCUACAGUCCGACGAUCGCUUCGAUAUCCGCAUGCUAACAACACACAGGCACACGAGGUCCCAGGCACACACAUACUGAAUGUCAGUGGCUUGGGUGCACACACGAGAGAGAGAGAGAGAGAGAGAGAGAGAGAGAGAGAGAGAGAGAGAGAGAGCUGCACAGGAUGAAGCAGCUGCCCUGAGCCCAUCUGGUGCUGUGCACCUGGUCCUUGUCCAGCCGAGGGCCUGGGGGCAGAAGAACACACCAUAGGGAGGCCCUUCAUACGGUGUCUGCCCUAUGUGAGGUCAUAGAAUGUUCUCUUGCGGUCGCACUAGUGUGGAAUUCUCGGGUGUCAAGG
# B6: ENSMUSG00000042529.419|Kcnj12|1:17;22:27;31:35;47:57;80:85;242:246 (ssRNA)
# RNA: GGGAGUUCUACAGUCCGACGAUCGCUUCGAUAUCCGCAUGCUACACACACACACACACACAACAACACACAGGCACACGAGGUCCCAGGCACACACAUACUGAAUGUCAGUGGCUUGGGUGCACACACGAGAGAGAGAGAGAGAGAGAGAGAGAGAGAGAGAGAGAGAGAGAGAGAGAGCUGCACAGGAUGAAGCAGCUGCCCUGAGCCCAUCUGGUGCUGUGCACCUGGUCCUUGUCCAGCCGAGGGCCUGGGGGCAGAAGAACACACCAUAGGGAGGCCCUUCAUACGGUGUCUGCCCUAUCUCUUGCGGUCGCACUAGUGUGGAAUUCUCGGGUGUCAAGG
# B7: ENSMUSG00000042529.426|Kcnj12|5:15;38:43;200:204 (ssRNA)
# RNA: GGGAGUUCUACAGUCCGACGAUCGCUUCGAUAUCCGCAUGCUACAGGCACACACAUACUGAAUGUCAGUGGCUUGGGUGCACACACGAGAGAGAGAGAGAGAGAGAGAGAGAGAGAGAGAGAGAGAGAGAGAGAGAGCUGCACAGGAUGAAGCAGCUGCCCUGAGCCCAUCUGGUGCUGUGCACCUGGUCCUUGUCCAGCCGAGGGCCUGGGGGCAGAAGAACACACCAUAGGGAGGCCCUUCAUACGGUGUCUGCCCUAUGUGAGGUCAUAGAAUGUUAAAUCUAUUUUAAACGGUGAAACUCUCUUGCGGUCGCACUAGUGUGGAAUUCUCGGGUGUCAAGG
# B8: ENSMUSG00000042529.427|Kcnj12|1:9;32:37;194:198 (ssRNA)
# RNA: GGGAGUUCUACAGUCCGACGAUCGCUUCGAUAUCCGCAUGCUACACACAUACUGAAUGUCAGUGGCUUGGGUGCACACACGAGAGAGAGAGAGAGAGAGAGAGAGAGAGAGAGAGAGAGAGAGAGAGAGAGCUGCACAGGAUGAAGCAGCUGCCCUGAGCCCAUCUGGUGCUGUGCACCUGGUCCUUGUCCAGCCGAGGGCCUGGGGGCAGAAGAACACACCAUAGGGAGGCCCUUCAUACGGUGUCUGCCCUAUGUGAGGUCAUAGAAUGUUAAAUCUAUUUUAAACGGUGAAACUGGAGAACUCUUGCGGUCGCACUAGUGUGGAAUUCUCGGGUGUCAAGG
# B9: ENSMUSG00000042529.421|Kcnj12|1:5;10:15;19:23;35:45;68:73;230:234 (ssRNA)
# RNA: GGGAGUUCUACAGUCCGACGAUCGCUUCGAUAUCCGCAUGCUACACACAACAACACACAGGCACACGAGGUCCCAGGCACACACAUACUGAAUGUCAGUGGCUUGGGUGCACACACGAGAGAGAGAGAGAGAGAGAGAGAGAGAGAGAGAGAGAGAGAGAGAGAGAGCUGCACAGGAUGAAGCAGCUGCCCUGAGCCCAUCUGGUGCUGUGCACCUGGUCCUUGUCCAGCCGAGGGCCUGGGGGCAGAAGAACACACCAUAGGGAGGCCCUUCAUACGGUGUCUGCCCUAUGUGAGGUCAUAGCUCUUGCGGUCGCACUAGUGUGGAAUUCUCGGGUGUCAAGG
# B10: ENSMUSG00000042529.424|Kcnj12|1:5;17:27;50:55;212:216 (ssRNA)
# RNA: GGGAGUUCUACAGUCCGACGAUCGCUUCGAUAUCCGCAUGCUACACACGAGGUCCCAGGCACACACAUACUGAAUGUCAGUGGCUUGGGUGCACACACGAGAGAGAGAGAGAGAGAGAGAGAGAGAGAGAGAGAGAGAGAGAGAGAGAGCUGCACAGGAUGAAGCAGCUGCCCUGAGCCCAUCUGGUGCUGUGCACCUGGUCCUUGUCCAGCCGAGGGCCUGGGGGCAGAAGAACACACCAUAGGGAGGCCCUUCAUACGGUGUCUGCCCUAUGUGAGGUCAUAGAAUGUUAAAUCUAUUUUACUCUUGCGGUCGCACUAGUGUGGAAUUCUCGGGUGUCAAGG
# B11: ENSMUSG00000042529.274|Kcnj12 (ssRNA)
# RNA: GGGAGUUCUACAGUCCGACGAUCGCUUCGAUAUCCGCAUGCUAGUGUGCUUACCUGCCACUCACCUCUCUAUCUAGUUGUCGAGUCUAGGGAAGGGCAGAGGGUGGGUCCUGGCCACUGGGUGCCACUGUGGGAGCCGGGGCACCUGUCAUUCUUUCUGAGUAGGUGGGCCUGUAUCCAGAGCAGGGUCUAGGGGCUCCUGCUCCCGGCUCAUCUCAGUGGCCUGAAGCAUUCAAAACUCUAGCCAGCCCCAUCCUCCUCCCUGCCAGAAUGGUCCAGUCCCUGGGCCCUGCUGGAGAGCAGCCUCUUGCGGUCGCACUAGUGUGGAAUUCUCGGGUGUCAAGG
# B12: ENSMUSG00000004113.47|Cacna1b (ssRNA)
# RNA: GGGAGUUCUACAGUCCGACGAUCGCUUCGAUAUCCGCAUGCUAGCUAUCACUGCACUUUGGGACUCAGCACUGGCGUCCGGGCGCGGCACAGCUACCACCACCCCGAUCAGGACCACUGGUGCUAGCUGCACCACGACCACCCAUGUACCAGCUCCAUGGGUGAGGGUUCCAGUUGAUGAGUUUUAUCAUCCGCUCUGGGCUGUGGGGUCACAGCCCUGGGAGGAGGGCCCUCACAUCUCGGCCUCUGUGGUGGAGGCUCCUGCUUCCCUCCCUCCCUCCCUUUUACACUGGAUAGACUAAUACUCUUGCGGUCGCACUAGUGUGGAAUUCUCGGGUGUCAAGG
# B13: ENSMUSG00000004113.89|Cacna1b|48:52;211:215;227:232 (ssRNA)
# RNA: GGGAGUUCUACAGUCCGACGAUCGCUUCGAUAUCCGCAUGCUAGACUAAUAAAGCCCUUUCUUAGAGGGACAUGGUUCUCUCUAUCCUCCACACAACUGCCUUCCUGGGUUCCAUGCCAGAUGUUGGAUCCUAAGCAGGAGGUAGCUGAGUUGAGAUGGACCCAGCAAAUCCAAAUCCUAUGUCAUGGCCUCCAGCAUCCAGGGUGGGUCCUUGGGACUUUUCUUAGGAGGGACUUUCUGAGCCUCGUGGAGACACACGUUUGUCCAAAACACACGCAUGGGAGAUAGGGUACCCCUGAAAGCCUCUUGCGGUCGCACUAGUGUGGAAUUCUCGGGUGUCAAGG
# Biological target: TDP-43 (Homo sapiens, UniProt Q13148 1-414)
# Sequence (Q13148 whole entry): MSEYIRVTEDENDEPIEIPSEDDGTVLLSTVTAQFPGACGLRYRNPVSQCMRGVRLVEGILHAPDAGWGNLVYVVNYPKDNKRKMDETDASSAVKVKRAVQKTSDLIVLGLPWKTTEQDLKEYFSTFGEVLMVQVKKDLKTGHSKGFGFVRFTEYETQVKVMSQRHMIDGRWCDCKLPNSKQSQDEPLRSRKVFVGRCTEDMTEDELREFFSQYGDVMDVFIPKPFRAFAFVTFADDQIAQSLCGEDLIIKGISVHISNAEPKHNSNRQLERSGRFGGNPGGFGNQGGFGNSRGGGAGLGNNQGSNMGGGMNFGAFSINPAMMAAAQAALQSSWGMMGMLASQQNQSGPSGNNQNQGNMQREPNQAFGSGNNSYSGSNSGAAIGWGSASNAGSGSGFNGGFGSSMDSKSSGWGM
# Test: RNA Bind-n-Seq with designed 260-mer pool; 25 mM Tris-HCl, 150 mM KCl, 3 mM MgCl2, BSA (printed 500 mg/mL), 20 units/mL SUPERase IN; pH not stated; 500 nM RNA pool, 1 h, 4 C; TDP-43 5, 50, 500 nM; high values mean tight binding
# Conditions: protein: recombinant; tags: SBP (GST cleaved off with PreScission; pGEX-GST-SBP)
# How it was run: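 Binding (R) is the ratio of each oligo's mapped-read-normalized abundance in the bound fraction to its abundance in the input. To obtain it, SBP-tagged recombinant TDP-43 (5, 50 or 500 nM) on streptavidin beads was incubated with 500 nM of an in vitro-transcribed 260-nt 3′ UTR oligo pool for 1 h at 4 °C in 25 mM Tris-HCl, 150 mM KCl, 3 mM MgCl2, BSA and SUPERase IN. The RNA retained after washing was released with biotin, then reverse transcribed, amplified by PCR and sequenced.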
row,Binder,binding signal
1,B1,0.883 R (bound/input frequency ratio)
2,B2,7.58 R (bound/input frequency ratio)
3,B3,4.97 R (bound/input frequency ratio)
4,B4,6.2 R (bound/input frequency ratio)
5,B5,6.32 R (bound/input frequency ratio)
6,B6,6.45 R (bound/input frequency ratio)
7,B7,5.67 R (bound/input frequency ratio)
8,B8,5.49 R (bound/input frequency ratio)
9,B9,7.21 R (bound/input frequency ratio)
10,B10,6.55 R (bound/input frequency ratio)
11,B11,0.622 R (bound/input frequency ratio)
12,B12,0.27 R (bound/input frequency ratio)
13,B13,0.504 R (bound/input frequency ratio)
